Screens deposited in PubChem BioAssay by National Center for Advancing Translational Sciences (NCATS).
A selection: hits, their analogues and other compounds. The true share with any hit is near 21%.
Cycloheximide cs: counter-screen hit for Shiga toxin inhibitors, cycloheximide. cell reporter, cycloheximide protein synthesis inhibition counterscreen. max response, %. 300,000 compounds, 12% hits. AID 2314; in the data active means max response mostly above about 13%, no sharp cut-off; inactive means mostly below about 14%; further: read at 38.3 µM for the half of the compounds with a filed dose
Shiga toxin inh: blocks Shiga toxin action in Vero cells. 290,000 compounds, 9.2% hits. Vero cells, Shiga toxin protein synthesis inhibition reporter. inhibition, % at 38.7 µM; in the data active means inhibition mostly above about 28%, no sharp cut-off; inactive means mostly below about 43%
Pf growth 48h: P. falciparum growth inhibition at 48 hours (one generation) | Potency, µM (titrated, usually from 28.7 µM), usual class: inhibitors | AID 504832 | 310,000 compounds, 5.9% hits | P. falciparum luciferase growth in erythrocytes, 48 h; active means well fitted inhibition curve with a large enough effect; inconclusive means small, poorly fitted or top-dose-only effect, or another doubt; inactive means no such curve, though single readings can be large or run the other way
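Firefly luciferase activity from engineered P. falciparum reports growth; inhibitors lower the luminescent signal. Cultures contained 2% hematocrit erythrocytes at 0.1% final parasitemia.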
NS1 function inh: blocks influenza NS1 protein function; 270,000 compounds, 0.4% hits; Potency, µM (highest dose often 46.1 µM); further: actives are rising curves; nearly all actives have a fitted effect of over 50% in size
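A cell-based growth assay was used: compounds that relieve NS1-induced slow growth of budding yeast raise OD600. Assay medium was yeast nitrogen base with ammonium sulphate and -URA supplement, pH 6.0, with 2% galactose.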
Pf growth 96h: inhibits malaria parasite growth, 96 h. P. falciparum luciferase reporter growth, 96 h. Potency, µM (doses to about 28.7 µM), usual class: inhibitors. 320,000 compounds, 6.9% hits; active means well fitted inhibition curve with a large enough effect; inconclusive means small, poorly fitted or top-dose-only effect, or another doubt; inactive means no such curve, though single readings can be large or run the other way
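Delayed-death screen, second-generation endpoint: infected erythrocytes, 2% hematocrit, 0.05% parasitemia final; 96 hours at 37 C, 5% CO2; luciferase detection reagent; luminescence decrease equals reduced growth.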
SARS PLpro yeast: SARS-CoV PLP inhibition in yeast. Potency, µM (highest dose often 32.9 µM), hits mostly activators. S. cerevisiae expressing SARS-CoV PLpro, growth rescue. 330,000 compounds, 0.19% hits. AID 485353; further: nearly all actives have a fitted effect of over 55% in size
Large screens that a line does not name were inactive. Unless noted, the call rests on the fitted dose curve.

O=C(NCc1ccccc1)C(c1ccc(F)cc1)N(C(=O)c1csnn1)C1CC1 (stereo not given)	none
Cc1cccc(C)c1NC(=O)CN(C1CCCCC1)S(C)(=O)=O	none
CCCCN1C(=O)C(=O)N(CC(=O)N2N=C3/C(=C/c4ccco4)CCCC3C2c2ccco2)C1=O (stereo not given)	Cycloheximide cs 20, Shiga toxin inh 49 (no result: NS1 function inh)
CC(C)Oc1cccc(C(=O)C2CCCN(Cc3ccon3)C2)c1 (stereo not given)	Cycloheximide cs 8.4, Pf growth 96h inconclusive
Cc1noc(NS(=O)(=O)c2ccc(NC(=O)C(F)(F)F)cc2)c1C	none
CNC(=S)N1N=C(c2ccc(C)cc2)CC1c1ccc(OC)cc1 (stereo not given)	none
CCOc1ccccc1C(=O)Nc1cc(Cl)ccc1O	Pf growth 48h 3.3µM (no result: Pf growth 96h)
COc1ccc(-c2cn(Cc3ccc4ccccc4c3)nn2)cc1	none
Cc1ccc(N2CC(C(=O)OCC(=O)c3ccc(F)cc3)CC2=O)cc1 (stereo not given)	Pf growth 96h 2.9µM
COc1ccc(OC)c(NC(=O)c2ccccc2SC)c1	none (no result: Pf growth 96h)
CCCCNC(=S)Nc1cccc(C(C)=O)c1	none
COc1ccc(/C=C2/SC(=O)N(CCC(=O)Nc3ccccc3)C2=O)cc1OC	none
O=C(Nc1cccc([N+](=O)[O-])c1)c1cc(S(=O)(=O)N2CCOCC2)cs1	none
O=C(NNC(=O)c1cnccn1)c1ccc(Cl)cc1	Cycloheximide cs 22.4, Pf growth 48h inconclusive, Pf growth 96h inconclusive
c1ccc(CSc2nnc3ccc(-c4cccs4)nn23)nc1	Shiga toxin inh 61.2 (no result: NS1 function inh)
CCCC(C)NC(=O)CSc1nnc(-c2c[nH]c3ccccc23)o1 (stereo not given)	none (no result: NS1 function inh)
CC(=O)OC[C@H]1O[C@H](C/C=N/OC[C@@H](O)[C@H]2O[C@@H]3OC(C)(C)O[C@@H]3[C@H]2O)C=C[C@@H]1OC(C)=O	none
CC(NC(=O)C1CCC(CNS(=O)(=O)c2ccccc2)CC1)c1ccc2c(c1)OCCO2 (stereo not given)	none (no result: NS1 function inh)
COc1ccc(C(c2sc3nc(C)nn3c2O)N2CCN(Cc3ccccc3)CC2)cc1OC (stereo not given)	Pf growth 48h inconclusive, Pf growth 96h 0.828µM
Cc1ccc(C)c(NC(=O)c2ccccc2NC(=O)C2CCCO2)c1 (stereo not given)	Pf growth 96h inconclusive
Clc1ccc(-c2c[n+](Cc3ccc(Cl)c(Cl)c3)c3n2CCC3)cc1	Pf growth 48h inconclusive, Pf growth 96h inconclusive
c1ccc(-[n+]2nc(Nc3cccc4ccccc34)sc2-c2c3ccccc3cc3ccccc23)cc1	Pf growth 48h 1.04µM, Pf growth 96h 0.828µM (no result: Cycloheximide cs, Shiga toxin inh, NS1 function inh)
COc1cccc(C(=O)CSc2nnnn2C2CCCCC2)c1	Cycloheximide cs 28, Shiga toxin inh 59 (no result: Pf growth 48h)
CCOC(=O)/C(C#N)=C\c1ccc(N2CCN(C)CC2)cc1	Cycloheximide cs 25.9
CCOc1ccc2c(c1)sc(N)[n+]2Cc1cc(C)cc2cccnc12	Pf growth 48h 9.3µM, Pf growth 96h 1.9µM
CC(C)(CNc1ccc([N+](=O)[O-])cc1C#N)N1CCOCC1	Pf growth 96h inconclusive (no result: NS1 function inh)
C#CCN(CC=C)C(=O)CCc1nnc(COc2ccccc2)o1	Cycloheximide cs 42, Shiga toxin inh 59
CC(CCc1ccccc1)NC(=O)CNC(=O)c1cccs1 (stereo not given)	none
Cc1ccc(C(C[N+](=O)[O-])Sc2ccc(N)cc2)cc1 (stereo not given)	Pf growth 48h inconclusive, Pf growth 96h 12µM
COc1ccc(CCN(C)C(=O)CN2C(=O)NC3(CCCc4ccccc43)C2=O)cc1OC (stereo not given)	Pf growth 96h inconclusive (no result: Cycloheximide cs, Shiga toxin inh, NS1 function inh)
CCOC(=O)c1[nH]c2ccc(OC)cc2c1NC(=O)c1ccccc1C(=O)O	Cycloheximide cs 35, Shiga toxin inh 64
COc1ccc(C(=O)c2sc(Nc3ccccc3)nc2C)cc1	Pf growth 96h inconclusive
COc1cc(OC)c(N(C)S(=O)(=O)c2cccc(C(=O)NC(C)C3CC4CCC3C4)c2)cc1Cl (stereo not given)	Pf growth 96h 2.6µM
O=c1c2c(nc3cc(-c4ccc(F)cc4)[nH]n13)CCC2	Cycloheximide cs 101, Shiga toxin inh 100, Pf growth 96h inconclusive
CC(CNC(=O)COC(=O)c1cccnc1Cl)c1ccccc1 (stereo not given)	SARS PLpro yeast inconclusive (no result: Cycloheximide cs, Shiga toxin inh, NS1 function inh)
CCc1ccc(-c2cc(C(F)(F)F)n3nc(C(=O)Nc4cnn(Cc5ccc(C)cc5)c4)cc3n2)s1	Pf growth 96h 4.7µM (no result: Pf growth 48h)
NC(=O)c1c(NC(=O)c2cccs2)sc2c1CCCCCC2	Cycloheximide cs 30.3, SARS PLpro yeast inconclusive
Brc1ccc(-c2csc(N3CCCCCC3)n2)cc1	Cycloheximide cs 8.6
Cc1ccc(-n2nc3c(c2NC(=O)c2cccs2)CS(=O)(=O)C3)c(C)c1	Pf growth 96h 0.59µM
COc1ccc(OC)c(/C=N/NC(=O)c2[nH]ncc2Br)c1	Cycloheximide cs 43, Shiga toxin inh 72
CC(C)(C)OC(=O)N1Cc2ccccc2C[C@H]1C(=O)NCC(=O)NC1CCCCC1	Pf growth 48h inconclusive, Pf growth 96h inconclusive
CCOc1cccc(C(=O)Nc2ccc3oc(-c4cccnc4)nc3c2)c1	Pf growth 48h inconclusive, Pf growth 96h inconclusive
C=CCn1c(COc2ccccc2F)nnc1SCC(=O)Nc1cc2oc3ccccc3c2cc1OC	none
O=C(NCc1ccccc1)C(c1ccc(F)cc1)N(Cc1cccs1)C(=O)c1cnccn1 (stereo not given)	none
CC(C)[C@H](NC(=O)c1ccccc1)C(=O)NC1=NCCS1	none (no result: Cycloheximide cs, Shiga toxin inh, Pf growth 48h, NS1 function inh, Pf growth 96h)
CCOc1ccc(S(=O)(=O)N(C)c2ccc(OCC(=O)NCC3CCCO3)cc2)cc1 (stereo not given)	Pf growth 48h inconclusive (no result: NS1 function inh)
NNc1nc(-c2ccccc2)nc2sc3c(c12)CCCC3	Cycloheximide cs 62, Shiga toxin inh 109, Pf growth 48h inconclusive, Pf growth 96h inconclusive
CCN(CC)CCCNC(=S)Nc1ccc(Br)cc1	Cycloheximide cs 44, Shiga toxin inh 102, Pf growth 96h inconclusive
Brc1ccc(-c2csc(N3CCOCC3)n2)cc1	Cycloheximide cs 63, Shiga toxin inh 136, Pf growth 96h inconclusive (no result: NS1 function inh)
COc1ccc(/C=C/C(=O)Nc2ccccc2C(=O)N2CCCC2)cc1	Shiga toxin inh 53
CC(=O)CC(=O)Nc1ncccn1	none (no result: NS1 function inh)
O=C(NCCN1CCCCC1)/C(=C/c1ccco1)NC(=O)c1ccccc1	Pf growth 96h 6.6µM
COc1cccc(NC(=O)Nc2cccc(C(=O)O)c2)c1	Cycloheximide cs 25.9, Shiga toxin inh 47.1, Pf growth 96h inconclusive
CCOc1ccccc1N(CC(=O)NCC1CCCO1)C(=O)CNS(=O)(=O)c1ccccc1 (stereo not given)	Pf growth 96h 15µM
O=C(COC(=O)c1c(F)cccc1F)c1ccc[nH]1	Cycloheximide cs 37.7, Shiga toxin inh 81.5, Pf growth 48h inconclusive
C/C(=N\Nc1nc(N)cc(Cl)n1)c1ccc(F)cc1	Cycloheximide cs 41.3, Shiga toxin inh 70.0
CNc1ccc(Br)cc1C(O)c1ccccc1 (stereo not given)	Pf growth 48h inconclusive, Pf growth 96h inconclusive
CC(=O)N1CCN(C(=O)c2cccc(S(=O)(=O)N3CCOCC3)c2)CC1	none (no result: Cycloheximide cs, Shiga toxin inh, NS1 function inh)
